The whole screen tested about 400,000 compounds, of which about 13,000 (3.2%) were called active. About 18% were inconclusive and are not listed. The call rests on the fitted dose curve; in most records, active means well fitted cell-killing curve with a large enough effect; inconclusive means small, poorly fitted or top-dose-only effect, or effect the other way; inactive means flat fitted curve, though single readings scatter. Shown is part of a subset that was picked to be rich in actives. A call without a number means that no potency is given here.
Potency means the concentration at half of the fitted maximal effect.

A short description of the assay: qHTS assay for MDR1-selective chemotherapeutics: Primary screen using the drug-selected MDR subline cells KB-V1. Further: nearly all actives have a fitted effect of over 60% in size. Conditions: KB-V1 MDR cells viability, CellTiter-Glo, 72 h; series mostly up to 46.1 µM. In short, it runs like this:
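Luminescent ATP read-out (CellTiter-Glo, 10 min) measures survival of drug-selected KB-V1 MDR cells after 72 h, 37 degrees C compound exposure. Medium: phenol-red-free DMEM, 10% FBS. Values from fitted concentration-response curves.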
For orientation: In qHTS, concentration-response curves come from the screen itself.
`CCc1nc(N2CCN(C(C)=O)CC2)c2c3c(sc2n1)CCCC3`: the Potency entry was “inactive”.

Turning to `O=S(=O)(NCc1ccco1)c1cnc(Cl)c(Cl)c1`, the Potency result was “inactive”.

On to `CCC1(C)CC(=O)c2c(ccc3oc(C(=O)Nc4ccc(C(C)=O)cc4)c(C)c23)O1` (centres undefined), for which the Potency entry was “inactive”.

On to `CCOc1ccc(CCN2C(=O)C(=O)N([C@@H](CC(C)C)CN3CCC[C@H]3CN3C(=O)C(=O)NC[C@@H]3Cc3ccccc3)C[C@@H]2CC(C)C)cc1`, for which the Potency result was “inactive”.

Turning to `CC1(C(=O)Nc2cccc3c2CCCC3)CCN1C(=O)C1(c2ccccc2)CC1` (centres undefined), the Potency entry is “inactive”.

In the case of `O=C(NCc1nnnn1-c1ccc(Cl)cc1)c1ccc([N+](=O)[O-])o1`, the Potency result was “inactive”.

On to `CN(Cc1ccccc1)C(=O)CCS(=O)(=O)c1cc(Br)cc2c1N(C(=O)C1CC1)CC2`, for which the Potency result is “inactive”.

Turning to `Cc1cccc(C)c1NC(=O)CNC(=O)c1ccc(N2CCOCC2)c([N+](=O)[O-])c1`, the Potency result was “inactive”.

As to `CC1C(=O)N(Cc2cn(Cc3ccco3)nn2)CCS(=O)(=O)N1Cc1ccc(-c2cccc(CO)c2)cc1` (centres undefined), the Potency result was “inactive”.

Regarding `Cc1ccccc1NC(=O)c1ccc(COc2ccc3c(C)cc(=O)oc3c2)cc1`, the Potency result was “inactive”.

Regarding `O=C(COc1ccc2c(C(F)(F)F)cc(=O)oc2c1)Nc1ccc2c(c1)OCCO2`, the Potency result is “inactive”.

In the case of `COc1ccc(Cn2c(=O)sc3ccccc32)cc1OC`, the Potency was 2.59 µM (active).

On to `COc1ccccc1OCc1nc2ccccc2s1`, for which the Potency result is “inactive”.

As for `COc1cccc(OC)c1C(=O)N1CCN(Cc2ccccc2F)CC1`, the Potency entry is “inactive”.

Turning to `Cc1ccc(S(=O)(=O)NCCC(=O)NCc2ccc(Cl)cc2)cc1C`, the Potency entry is “inactive”.

Consider `O=C(NCC(F)(F)F)c1ccc(S(=O)(=O)NCCc2ccc3c(c2)OCCO3)cc1`, for which the Potency result is “inactive”.

For the molecule `COc1ccc(C)cc1S(=O)(=O)NC1CCCCC1`, the Potency result is “inactive”.

With `CSc1nc(-c2ccccc2)nc(C(Cl)Cl)n1`, the Potency was 11.6 µM (active).

As to `COCCn1c(CN(Cc2ccccc2)Cc2ccccc2)nc2c1c(=O)n(C)c(=O)n2C`, the Potency result is “inactive”.

On to `Cc1cccc(/C=N/NC(=O)CNc2cccc3ccccc23)n1`, for which the Potency is 14.6 µM (active).

For the molecule `C[C@@H]1CN([C@@H](C)CO)S(=O)(=O)c2ccc(-c3ccc(C(=O)N(C)C)cc3)cc2O[C@@H]1CN(C)Cc1ccccc1C(=O)O`, the Potency entry was “inactive”.

As for `Nc1nc2ncccn2c1-c1ccccc1`, the Potency result was “inactive”.

For `Cc1cc(OCCCC(=O)Nc2cc(S(=O)(=O)N3CCOCC3)ccc2N2CCOCC2)ccc1Cl`, the Potency is 13 µM (active).

`O=C(CCNC(=O)c1ccccc1Cl)NCc1ccco1`: the Potency result was “inactive”.

For the molecule `O=C(NCc1ccco1)c1cc2sccc2n1Cc1ccc(F)cc1`, the Potency was 16.4 µM (active).

For `CCc1nc2c(OCCOc3ccccc3)cccn2c1N(C=O)Cc1ccc(OC)cc1`, the Potency result is “inactive”.

Turning to `Cc1cccc(N2CCN(C(=O)c3cccc(S(=O)(=O)N4CCc5ccccc5C4)c3)CC2C)c1` (centres undefined), the Potency is 2.59 µM (active).

As for `COc1ccc(C2CC(c3cccc(OC)c3)=NN2c2ccc(S(N)(=O)=O)cc2)cc1` (centres undefined), the Potency result is “inactive”.

Turning to `C#CCNC(=O)C[C@@H]1C[C@@]2(C(=O)OCC)CCCC=C2N(Cc2ccco2)C1=O`, the Potency entry is “inactive”.

Consider `C=Cc1ccc(Cn2c(C(=O)O)c(CNC3CCCC3)c3ccc(C)cc32)cc1`, for which the Potency result is “inactive”.

With `Cc1cc(OCC(=O)Nc2nccs2)c2c(C)c(C)c(=O)oc2c1`, the Potency entry is “inactive”.

For `CC1(C)SC2c3ccccc3C(=O)N2[C@@H]1C(=O)NCc1ccco1` (some centres undefined), the Potency result is “inactive”.

Turning to `CC1CCN(c2ccc([N+](=O)[O-])c(SCCO)c2)CC1`, the Potency entry was “inactive”.

For `COC(=O)c1c(C)[nH]c(C(=O)NCCc2ccc(S(N)(=O)=O)cc2)c1C`, the Potency result is “inactive”.

For `Cc1nc(/N=C(\N)NC(=O)NC2CCCCC2)nc2ccccc12`, the Potency is 5.17 µM (active).

As for `Cc1ccc([C@H]2C[C@H](O)[C@@H](n3cc(COC(=O)c4ccccc4)nn3)CN2C(=O)C2CCCCC2)cc1`, the Potency entry is “inactive”.

`COc1ccc(C(C(O)C(=O)c2c[nH]c3ccccc23)N2CCN(c3ccccc3)CC2)cc1` (centres undefined): the Potency result was “inactive”.

As for `CSCCC(NC(=O)COc1ccccc1)C(=O)Nc1ccc(C)cc1` (centres undefined), the Potency result was “inactive”.

On to `COc1ccc(S(=O)(=O)N2CCOCC2)cc1NC(=O)CC1CC2CCC1C2` (centres undefined), for which the Potency result was “inactive”.

Take `Cc1ccc(NS(=O)(=O)c2cc3c(cc2Br)NC(=O)CO3)cc1C`: the Potency entry is “inactive”.

Take `Brc1ccc(-c2noc(-c3ccccc3)n2)o1`: the Potency result was “inactive”.

Regarding `Cn1c(-c2ccco2)nc2cc3ccccc3cc21`, the Potency was 8.2 µM (active).

Consider `CCc1nc2ccc(C(=O)NC3CCN(Cc4ccccc4)CC3)cn2c1N(C)CCN1CCOCC1`, for which the Potency result was “inactive”.

`Cc1ccc(-c2nc(-c3cccnc3)sc2CC(=O)Nc2ccc(C)c(Cl)c2)cc1`: the Potency was 8.2 µM (active).

As to `Brc1nc2ncnc(NCc3ccco3)c2[nH]1`, the Potency entry was “inactive”.

Take `CCOC(=O)c1cnn2c(SC)ncnc12`: the Potency result is “inactive”.

For the molecule `OC(c1ccccc1)c1nc(/C=C/c2ccc(C(F)(F)F)cc2)cs1` (centres undefined), the Potency entry was “inactive”.

With `N=C1C(c2nc3ccccc3[nH]2)=C(O)CN1NC(=O)c1c[nH]c2ccccc12`, the Potency entry is “inactive”.

In the case of `O=C(CCC1CCCN(C(=O)Cc2ccc(F)cc2)C1)N1CCN(c2ccccn2)CC1` (centres undefined), the Potency is 16.4 µM (active).

`C=CCn1c(SCCOc2ccc(OC)cc2)nnc1C(NC(=O)c1ccc(OC)cc1)C(C)C` (centres undefined): the Potency was 11.6 µM (active).

For the molecule `O=C(NC1CCCC1)C1CCN(C(=O)Nc2cccc(Cl)c2)CC1`, the Potency entry was “inactive”.

In the case of `Cc1ccccc1-c1ccc2c(c1)O[C@@H](CN(C)Cc1ccc(C(=O)O)cc1)[C@@H](C)CN([C@H](C)CO)S2(=O)=O`, the Potency result was “inactive”.

As to `O=C(CN1CCN(S(=O)(=O)c2ccc3ccccc3c2)CC1)NC(=O)NC1CCCCC1`, the Potency was 18.4 µM (active).

For `CC1CCCCN1C(=O)CCS(=O)(=O)Cc1ccccc1` (centres undefined), the Potency entry was “inactive”.

For the molecule `O=C(NCc1ccc(F)cc1F)[C@@H]1CCCN1C(=O)[C@@H]1CCCN1C(=O)c1cccc(Cl)c1`, the Potency entry is “inactive”.

`Cc1nc(CNS(=O)(=O)c2ccc(Oc3ccccc3)cc2)cs1`: the Potency was 8.2 µM (active).

As to `Cc1ccc(C(=O)N/C(=C\c2cn(C)c3ccccc23)C(=O)N2CCN(C)CC2)cc1`, the Potency entry was “inactive”.

For the molecule `CCc1nc2ccc(C(=O)NCCNC(C)=O)cn2c1N(CC)Cc1cccc(Br)c1`, the Potency entry is “inactive”.

Regarding `CCCC(=O)N1CCC1(C)C(=O)NCc1ccc(SC)cc1` (centres undefined), the Potency result is “inactive”.

Take `CCc1cccc(NC(=O)c2cnc(N3CCOCC3)c3ccccc23)c1`: the Potency result was “inactive”.

On to `Cc1cc(NC(=O)c2cc(-c3cccs3)on2)nn1Cc1ccc(Cl)cc1`, for which the Potency was 9.2 µM (active).

Turning to `COc1ccc(OCC(=O)Nc2cc(C)c(Cl)cc2OC)c([N+](=O)[O-])c1`, the Potency entry was “inactive”.

Consider `Fc1ccc(-n2c(Cc3ccccc3)nnc2SCc2nc(-c3ccc(Cl)cc3)no2)cc1`, for which the Potency is 14.6 µM (active).

For the molecule `CCOc1ccc(N(CC)S(=O)(=O)N2CCCC(C(=O)Nc3ccc(C(C)=O)cc3)C2)cc1` (centres undefined), the Potency entry is “inactive”.

On to `O=C(Nc1cccnc1)c1noc2c1CCCCC2`, for which the Potency is 23.1 µM (active).

`O=CNc1cc(-c2ccc(C(=O)N3CCOCC3)cc2)cn2c(-c3ccc(F)cc3)cnc12`: the Potency entry is “inactive”.

In the case of `Cc1ccc2nc(-c3ccccc3)c(CC3CCCCC3)n2c1`, the Potency entry is “inactive”.

In the case of `Cc1cc(C)c2c(=O)n3c(nc2c1)C(CC(C)C)NC(=O)c1cc2ccccc2cc1-3` (centres undefined), the Potency result was “inactive”.

As to `C=CCn1c2c(c3ccccc31)CCC2`, the Potency entry was “inactive”.

As for `O=C(CCn1c(=O)c2ccccc2n(Cc2ccc(Cl)cc2)c1=O)NCc1ccc2c(c1)OCO2`, the Potency result is “inactive”.

As to `COc1ccccc1C(=O)NC(=S)Nc1ccc(N2CCOCC2)cc1`, the Potency entry is “inactive”.

As to `Cc1c(NC(=O)COC(=O)/C=C/c2cccc(F)c2)c(=O)n(-c2ccccc2)n1C`, the Potency entry is “inactive”.

In the case of `CCNC(=O)C1CCCN(C(=O)c2cc(F)ccc2C)CC1` (centres undefined), the Potency result was “inactive”.

Take `CC(C)CC1C(=O)N(Cc2cn(CC3CCCCC3)nn2)CCS(=O)(=O)N1Cc1ccc(-c2ccc(Cl)cc2)cc1` (centres undefined): the Potency entry was “inactive”.

Regarding `COc1cccc(/C=N/NC(=O)c2cccc([N+](=O)[O-])c2)c1OS(=O)(=O)c1ccc(C)cc1`, the Potency is 16.4 µM (active).

For the molecule `CC(C)S(=O)(=O)c1csc(NC(=O)Nc2ccc(Cl)cc2)c1Cl`, the Potency was 20.6 µM (active).

For `O=C(CCn1ccc2cc(S(=O)(=O)N3CCCC3)ccc21)NCc1cccc(Cl)c1`, the Potency entry was “inactive”.

Take `CCc1ccccc1NC(=O)c1ccc2nc(CCc3ccccc3)oc2c1`: the Potency entry was “inactive”.

`CC1(C(=O)NS(=O)(=O)c2ccccc2)CCN1C(=O)Cc1ccc(-c2ccccc2)cc1` (centres undefined): the Potency entry was “inactive”.

As for `CCc1ccc(NC(=O)Cn2nc(C)c([N+](=O)[O-])c2C)cc1`, the Potency entry was “inactive”.

`COc1cc(C(O)c2nc(-c3cnn(C)c3)cs2)ccc1F` (centres undefined): the Potency result is “inactive”.

In the case of `Cc1ccc(C(=O)NCCNC(=O)c2cnccn2)cc1`, the Potency result was “inactive”.

On to `CC1CCN(C(=O)CSc2nnc(-c3ccco3)n2N)CC1`, for which the Potency entry was “inactive”.

As to `COc1ccc(S(=O)(=O)N2CCN(CC(=O)N3c4ccccc4CC3C)CC2)cc1OC` (centres undefined), the Potency result is “inactive”.

For the molecule `COc1ccc(C)cc1-n1nnnc1SCc1nc2ccccc2c(=O)[nH]1`, the Potency is 5.17 µM (active).

As for `COc1ccc(-c2nnc(SCC(=O)Nc3ccc(C(C)C)cc3)nc2-c2ccc(OC)c(OC)c2)cc1OC`, the Potency entry was “inactive”.

Take `CCOC(=O)N1C(=O)C[C@](Sc2ccc(C)cc2)(C(=O)OC)[C@H]1c1ccccc1`: the Potency result is “inactive”.

On to `COc1ccc(CNC(=O)Cc2ccc(-c3ccccc3)cc2)cc1OC`, for which the Potency is 7.31 µM (active).

Regarding `O=S(=O)(NCC(c1ccco1)N1CCOCC1)c1cc(F)ccc1F` (centres undefined), the Potency entry was “inactive”.

For the molecule `COc1ccc(-c2cc3c(c4c2ccn4C)C2CCC3C2)cn1` (centres undefined), the Potency entry is “inactive”.

Consider `CN(C)C(CNC(=O)c1cccc(S(=O)(=O)N2CCc3ccccc3C2)c1)c1ccccc1` (centres undefined), for which the Potency entry is “inactive”.

Turning to `Cc1cc(C)cc(NS(=O)(=O)c2ccc3[nH]cc(C(=O)N4CCCCC4)c(=O)c3c2)c1`, the Potency entry is “inactive”.

Regarding `Cn1c(=O)c2c(nc(NCc3ccccc3)n2CC(N)=O)n(C)c1=O`, the Potency entry is “inactive”.

Regarding `CC(=O)NC(c1ccccc1)c1nc(-c2cccc(C(C)C)c2)cs1` (centres undefined), the Potency entry is “inactive”.

For the molecule `Cc1ccc(S(=O)(=O)N2CCOCC2)cc1C(=O)NC(=S)N(Cc1ccccc1)C(C)C`, the Potency was 11.6 µM (active).

Regarding `N#C/C(=C\c1ccc(-c2cccc([N+](=O)[O-])c2)o1)C(=O)NCCN1CCOCC1`, the Potency result is “inactive”.

Turning to `CC(C)(C)OC(=O)N1CCN(C(=O)c2[nH]c(C(F)(F)F)nc2-c2ccccc2)CC1`, the Potency entry was “inactive”.

For `CC(C)(C)C(=O)CSc1nc2ccccc2o1`, the Potency entry was “inactive”.

For `CCc1oc(-c2ccc(OC)cc2)c(C(=O)OCCCCCO)c1C(C)OCCO` (centres undefined), the Potency result is “inactive”.

For `C=Cc1ccc(C(=O)N2CCCC(CCC(=O)N3CCN(c4ccccn4)CC3)C2)cc1` (centres undefined), the Potency result was “inactive”.

On to `COC(=O)c1ccccc1NS(=O)(=O)c1ccc2c(c1)CCCN2C(C)=O`, for which the Potency entry was “inactive”.

For the molecule `FC(F)(F)c1cccc(N/N=C/c2ccccc2)c1`, the Potency entry is “inactive”.

For `COc1ccc2cc(C(=O)O)n(CC(=O)c3ccccc3)c2c1`, the Potency result is “inactive”.

`COc1ccc(NC2CCCN(C(=O)c3ccccc3-c3ncc[nH]3)C2)cc1` (centres undefined): the Potency entry was “inactive”.
